High-throughput results (PubChem BioAssay)
14-3-3 PPI: alters human 14-3-3 gamma binding to Raf peptide; P61981; FP, 14-3-3gamma / TMR-pS259-Raf peptide binding; inhibition, % at 40 µM; hit rate 0.19% among 160,000; in the data active = inhibition above about 30%
Target sequence (P61981 whole entry, looked up): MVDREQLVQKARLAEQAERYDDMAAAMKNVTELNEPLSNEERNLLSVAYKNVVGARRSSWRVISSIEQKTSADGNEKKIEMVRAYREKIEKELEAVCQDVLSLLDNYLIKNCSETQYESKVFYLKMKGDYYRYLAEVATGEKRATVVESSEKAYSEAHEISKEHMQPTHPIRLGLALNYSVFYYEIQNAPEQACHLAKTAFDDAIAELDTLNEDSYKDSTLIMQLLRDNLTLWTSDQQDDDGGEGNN
Each line names hits and unclear results; the compound was inactive in the other large screens. The sample as a whole holds a higher share of hits than the screen did.

O=c1oc2cc(O)ccc2cc1-c1nnc(Nc2ccccc2)s1	none
O=C(Nc1nc(-c2ccc(Cl)cc2)cs1)C1c2ccccc2Oc2ccccc21	none
O=C(CN(Cc1ccccc1)S(=O)(=O)c1ccc(Br)cc1)NCc1ccccn1	none
COCC(=O)NC1(c2nnnn2-c2cccc(Cl)c2)CCCCC1	none
O=C1c2cccc3c(O)ccc(c23)C(=O)N1c1ccc(Cl)cc1	14-3-3 PPI 96
COC(=O)C1=C(C)N(C)C(C)=C(C(=O)OC)C1c1ccc(C(=O)OC)cc1	14-3-3 PPI 113
O=C(NCc1cccnc1)c1cnn2c(C(F)(F)F)cc(-c3ccc(F)cc3)nc12	none
Cc1ccc(NC(=O)c2ccc(Cn3nc(C)c(Br)c3C)o2)cc1F	none
